The values that follow come from PubChem BioAssay (NCATS).

The assay is described as follows: qHTS profiling of the MIPE4 collection as inhibitors of Plasmodium falciparum (DD2) proliferation (AID 743345). As to conditions: P. falciparum Dd2 in erythrocytes, SYBR Green DNA, 72 h; at 28.5 µM (top of the series) unless noted. A digest of the protocol:
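Parasite DNA was quantified by SYBR Green I fluorescence (ex 485, em 535 nm) after overnight lysis in saponin/Triton buffer at room temperature. Cultures at 0.3% parasitemia and 2.5% hematocrit were first exposed to compound for 72 h at 37 C; signals were normalised to artemisinin (0.29 uM) and vehicle wells.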
On the technique in general: qHTS replaces the single test concentration by a dilution series.
Take `CN(CC(=O)N(Cc1ccc(C2CCCCC2)cc1)c1ccc(C(=O)O)c(O)c1)S(=O)(=O)c1c(F)c(F)c(F)c(F)c1F`: the parasite growth remaining, % of DMSO control (lower = more inhibition) was 95.9%. In the case of `O=C(Nc1ccc(Oc2ccnc3[nH]ccc23)c(F)c1)c1cccn(-c2ccc(F)cc2)c1=O`, the parasite growth remaining, % of DMSO control (lower = more inhibition) turned out to be 69.1%. With `N#Cc1c(NC(=O)c2cccc3ccccc23)sc2c1CCCC2`, the parasite growth remaining, % of DMSO control (lower = more inhibition) stood at 81.7%. On to `O=C(CCCCCCC(=O)Nc1cccnc1)NO`, for which the parasite growth remaining, % of DMSO control (lower = more inhibition) turned out to be 7.37%. Under `C[C@]12C=CC(=O)N[C@@H]1CC[C@H]1[C@H]3CC[C@@H](C(=O)Nc4cc(C(F)(F)F)ccc4C(F)(F)F)[C@@]3(C)CC[C@@H]12` stands 9.12%; under `C[C@@]12C[C@@]3(O)O[C@@H](O1)[C@]1(COC(=O)c4ccccc4)[C@@H]3C[C@@]12O[C@@H]1O[C@H](CO)[C@@H](O)[C@H](O)[C@@H]1O`, 96.7%. Under `Cc1cnc(NC(=O)Nc2cc(Br)c(C)cc2OC[C@@H]2CNCCO2)cn1` stands 7.73%; under `CCN1CCN(C(=O)N[C@H](C(=O)N[C@@H]2C(=O)N3C(C(=O)O)=C(CSc4nnnn4C)CS[C@@H]23)c2ccc(O)cc2)C(=O)C1=O`, 95.9% [at 9.64 µM]; under `O=C1CSC(=O)N1C(CCc1ccncc1)COc1ccc(-c2cccc([N+](=O)[O-])c2)cc1` (configuration not stated), 49.4%. For `O=c1c(O)c(-c2ccc(O)c(O)c2)oc2cc(O)ccc12`, the parasite growth remaining, % of DMSO control (lower = more inhibition) was determined as 8.33%. With `COc1cccc2c1C(=O)c1c(O)c3c(c(O)c1C2=O)C[C@@](O)(C(C)=O)C[C@H]3O[C@H]1C[C@H](N)[C@H](O)[C@H](C)O1` the figure was 5.82%. As to `O=C(O)C=Cc1ccc(Cn2ccnc2)cc1`, the parasite growth remaining, % of DMSO control (lower = more inhibition) turned out to be 100%. For the compound `CC[C@H]1OC(=O)[C@H](C)[C@@H](O[C@H]2C[C@@](C)(OC)[C@@H](O)[C@H](C)O2)[C@H](C)[C@@H](O[C@@H]2O[C@@H](C)C[C@H](N(C)C)[C@@H]2O)[C@](C)(O)C[C@@H](C)C(=O)[C@H](C)[C@@H](O)[C@]1(C)O`, the parasite growth remaining, % of DMSO control (lower = more inhibition) stood at 75%.

With `N#Cc1c(C2CCNCC2)cc(-c2c(O)cccc2OCC2CC2)nc1N`, the parasite growth remaining, % of DMSO control (lower = more inhibition) is 12.3%. In the case of `COc1cc(C(C)C)c(Oc2cnc(NC(CO)CO)nc2N)cc1I`, the parasite growth remaining, % of DMSO control (lower = more inhibition) came to 86.9%. `c1coc(CNc2ncnc3nc[nH]c23)c1`: the parasite growth remaining, % of DMSO control (lower = more inhibition) was found to be 26.3%. Under `CCCCCN=C(N)NN=Cc1c[nH]c2ccc(OC)cc12` stands 7.01%; under `O=C(O)C[C@H](O)C[C@H](O)C=Cc1c(C2CC2)nc2ccccc2c1-c1ccc(F)cc1`, 92.7%; under `CN(C)CCN1C(=O)c2cccc3cc(N)cc(c23)C1=O`, 12.6%.

On to `CCOC(=O)C1=C(C)NC(=S)NC1c1cccc(O)c1` (configuration not stated), for which the parasite growth remaining, % of DMSO control (lower = more inhibition) came out at 93.6%. With `CCc1ccc(C(=O)Nc2cc(CN3CCN(C)CC3)cc(C(F)(F)F)c2)cc1C#Cc1cnc2ccnn2c1` the figure was 6.73%. `C=C[C@@H]1CN2CCC1C[C@H]2[C@H](O)c1ccnc2ccc(OC)cc12` (some centres not stated): the parasite growth remaining, % of DMSO control (lower = more inhibition) came to 9.84%. In the case of `N#CNC(=NCCCCCCOc1ccc(Cl)cc1)Nc1ccncc1`, the parasite growth remaining, % of DMSO control (lower = more inhibition) was determined as 35.9%. On to `C[C@@]12C(=O)OC(=O)[C@@]1(C)C1CCC2O1`, for which the parasite growth remaining, % of DMSO control (lower = more inhibition) came to 14.9%. Take `CC(=O)N1CCN(c2ccc(OCc3nn(C)c(C)c3-c3cccc4c(CCCOc5cccc6ccccc56)c(C(=O)O)n(Cc5cccnc5)c34)cc2)CC1`: the parasite growth remaining, % of DMSO control (lower = more inhibition) came out at 9.41%. Turning to `CCN(CC)CCNC(=O)c1c(C)[nH]c(C=C2C(=O)Nc3ccc(F)cc32)c1C`, the parasite growth remaining, % of DMSO control (lower = more inhibition) came out at 7.72% [at 57.5 µM]. Under `COc1cc(C)c(C=CC(C)=CC=CC(C)=CC(=O)O)c(C)c1C` stands 115%; under `C=C(C)[C@@H]1CC[C@]2(C(=O)O)CC[C@]3(C)[C@H](CC[C@@H]4[C@@]5(C)CC[C@H](O)C(C)(C)[C@@H]5CC[C@]43C)[C@@H]12`, 20.6%. With `Cn1cc(C[C@@H](N)C(=O)O)c2ccccc21` the figure was 82.7% [at 9.64 µM].

Regarding `CCOC(=O)N1CCN([N+]([O-])=NOc2ccc([N+](=O)[O-])cc2C#N)CC1`, the parasite growth remaining, % of DMSO control (lower = more inhibition) amounted to 23.5%.

For the compound `C=CC(=O)N1CCc2ccc(-n3c(=O)ccc4cnc5ccc(-c6cnn(C)c6)cc5c43)cc21`, the parasite growth remaining, % of DMSO control (lower = more inhibition) amounted to 8.35%. For the compound `CON=C(C(=O)N[C@@H]1C(=O)N2C(C(=O)O)=C(CSC(=O)c3ccco3)CS[C@H]12)c1csc(N)n1`, the parasite growth remaining, % of DMSO control (lower = more inhibition) was found to be 101%. Under `O=C(C=CC=Cc1ccc2c(c1)OCO2)N1CCCCC1` stands 15.8%; under `COC1=C(OC)C(=O)C(CC=C(C)CCC=C(C)CCC=C(C)CCC=C(C)CCC=C(C)CCC=C(C)CCC=C(C)CCC=C(C)CCC=C(C)CCC=C(C)C)=C(C)C1=O`, 46.1%. Under `Cn1cc(CNCC2CCN(c3ncc(C(=O)NO)cn3)CC2)c2ccccc21` stands 7.34%. Turning to `COc1cc2ncnc(Nc3cccc(Br)c3)c2cc1OC`, the parasite growth remaining, % of DMSO control (lower = more inhibition) was 37.1%. Under `C[C@@H]1C(=O)O[C@H]2CC34[C@H]5C[C@@H](C(C)(C)C)C36[C@H](OC(=O)[C@@H]6O)O[C@@]4(C(=O)O5)[C@]21O` (some centres not stated) stands 97.7%.
